Compounds with a hit are over-represented: about 12% of the library has one in this group of screens.
L3MBTL1 block – blocks human L3MBTL1 | Q9Y468 | AlphaScreen L3MBTL1–H3K9me1 peptide binding | Potency, µM (top dose mostly 57.1 µM), inactives show top-dose activity, negative = inhibition, usual class: inhibitors | 230,000 compounds, 0.66% hits | AID 485360; also: % is scaled to controls: 0 for no effect and ±100 for the full control effect; nearly all actives have a fitted effect of over 60% in size
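AlphaScreen assay: L3MBTL1 (50 nM final) was preincubated 30 min at room temperature with biotinylated H3(1-15)K9me1 peptide (75 nM final), then 30 min with library compounds; streptavidin donor and nickel chelate acceptor beads (10 ug/mL final) added, 30 min dark.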
Sfp PPTase inh – blocks B. subtilis Sfp PPTase activity; Potency, µM, without a hit: largest response in the series, negative = inhibition, hits mostly inhibitors; Biochemical Sfp PPTase activity, qHTS; 310,000 compounds, 3.5% hits; AID 1490;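 also: the enzyme is Sfp with the accession as filed and its product quenches rhodamine fluorescence; 0% = enzyme reaction without inhibitor and -100% = no enzyme wells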
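Fluorescence-quenching assay: 15 nM Sfp-PPTase preincubated 15 min at room temperature with compound, then 5 uM rhodamine-CoA and 12.5 uM BHQ-2-labelled YbbR peptide added. Fluorescence (ex 525/em 598 nm) read at start and after 30 min; difference gives rate.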
JMJD2A Tudor inh – inhibitors of human JMJD2A Tudor domain; O75164; AlphaScreen JMJD2A-Tudor / H3K4me3 peptide binding; Potency, µM (titrated, usually from 114 µM), for the others: at the top dose activity change, negative = inhibition, actives largely listed as inhibitors; 390,000 compounds, 4.4% hits; also: % is scaled to controls: 0 for no effect and ±100 for the full control effect; nearly all actives have a fitted effect of over 50% in size
G9a inh – inhibitors of human histone lysine methyltransferase G9a; Q96KQ7; G9a H3K9 monomethylation, AlphaScreen, 2 h; Potency, µM (titrated, usually from 102 µM), for the others: top-dose activity, negative = inhibition, hits mostly inhibitors; 350,000 compounds, 8.8% hits; also: % is scaled to controls: 0 for no effect and ±100 for the full control effect; nearly all actives have a fitted effect of over 75% in size
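Compounds were preincubated with 20 nM G9a for 15 min, after which biotinylated H3K9 peptide (500 nM) and SAM (20 uM) started a 2 h room-temperature reaction. Monomethylated product was quantified by antibody-based AlphaScreen chemiluminescence.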
HP1b chromo inh – HP1-beta chromodomain-methylated histone interaction inhibition; P83916; AlphaScreen HP1-beta / biotin-H3K9me3 peptide binding; Potency, µM (top dose mostly 114 µM), inactives show at the highest dose activity change, negative = inhibition, actives largely listed as inhibitors; 390,000 compounds, 0.56% hits; also: nearly all actives have a fitted effect of over 70% in size
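HP1-beta protein (50 nM final) preincubated 30 min at room temperature with biotinylated H3(1-18)K9me3 peptide (50 nM) in PBS pH 7.4, 0.01% Tween-20, then compound added for 30 min. AlphaScreen streptavidin donor/nickel chelate acceptor beads (10 ug/mL final), 30 min dark, luminescence read.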
BAZ2B inh – BAZ2B (human) inhibition; Q9UIF8; 360,000 compounds, 4.4% hits; Potency, µM (highest dose often 114 µM), inactives show at the top dose activity change, negative = inhibition, hits mostly inhibitors; AlphaScreen BAZ2B-H3K14Ac peptide displacement; AID 504333; also: % is scaled to controls: 0 for no effect and ±100 for the full control effect; nearly all actives have a fitted effect of over 60% in size
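BAZ2B (50 nM) with biotin-H3(5-23)K14Ac peptide (50 nM) in PBS pH 7.4, 0.01% Tween-20, preformed 30 min, then compound 30 min at room temperature; top concentration 110uM. AlphaScreen streptavidin donor/nickel chelate acceptor beads (10 ug/mL final), 20 min dark, signal read.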
* = called active by the depositor; ? = inconclusive; · = no result given; [ ] = remark or other dose. Calls follow the shape of the dose curve; as a rule, active = well fitted curve in the direction sought with a large enough effect; inconclusive = small, poorly fitted or top-dose-only effect, or another doubt; inactive = no such curve, though single readings can be large; an effect the other way counts as inactive or inconclusive. Potency is read from the fitted curve at half-maximal effect.

SMILES	L3MBTL1 block	Sfp PPTase inh	JMJD2A Tudor inh	G9a inh	HP1b chromo inh	BAZ2B inh
Cc1nn(-c2ccccc2)c(Cl)c1/C=C1\SC(=S)N(CCCCCC(=O)O)C1=O	-26%	-4%	?	8%[12.7 µM]	?	?
COc1ccccc1CNC(=O)CCn1cnc2ccccc2c1=O	·	·	56µM*	16µM*	?	50µM*
Cc1ccc2nc(/C(C#N)=C\c3cc(C)n(-c4cccc([N+](=O)[O-])c4)c3C)[nH]c2c1	·	7%	?	?	-6%	?
Cc1cc(C)c(C)c(OCC(=O)Nc2ccc(S(=O)(=O)Nc3nc(C)cc(C)n3)cc2)c1	·	·	-21%	14µM*	12%	-15%
O=C(O)CN1C(=O)/C(=C\c2cccc(OCc3ccc(F)cc3)c2)SC1=S	·	-14%	?	45µM*	-9%	?
COc1ccc(Cl)cc1-c1csc(N)n1	-9%	-12%	-23%	-7%[0.501 µM]	-14%	-13%
O=C(Nc1ccncc1)c1ccc(Cl)c(S(=O)(=O)N2CCCCC2)c1	-3%	·	-10%	-10%[0.501 µM]	63%	-18%
C=CCNc1oc(/C=C/c2ccccc2)nc1C#N	15%	14%	-12%	-28%	22%	-26%
O=C(O)CN(CC(=O)O)c1ccccc1OCCOc1ccccc1N(CC(=O)O)CC(=O)O	·	17%	·	·	·	·
CN(CC(=O)Nc1ccc(N2CCOCC2)cc1)C(=O)CCNC(=O)c1ccc(Br)cc1	-4%	·	-13%	45µM*	3%	-13%
CCOc1cc(/C=C2\CN(C)C/C(=C\c3ccc(O)c(OCC)c3)C2=O)ccc1O	·	-11%	56µM*	35µM*	?	45µM*
Cc1cc(C)c(S(=O)(=O)/N=C2/C=C(Sc3ncn[nH]3)C(=O)c3ccccc32)cc1C	?	1µM*	?	1.4µM*	?	45µM*
Cc1cccc(C(=O)NC(=S)NCc2ccccc2)c1	·	·	-13%	·	-2%	·
COc1ccc(/C=C(\NC(=O)c2ccc(C)cc2)C(=O)NCCCN2CCOCC2)cc1OC	·	-2%	-11%	0%	15%	3%
COc1ccc(C2Nc3ccccc3C(=O)N2Cc2ccco2)cc1COc1ccc(F)cc1 (stereo not given)	-13%	40µM*	-25%[57.1 µM]	-43%[59 µM]	35%	-20%
Cc1ccc(CNC(=O)c2ccc(Cn3nc(C)c(Cl)c3C)o2)cc1	-1%	?	?	?	25%	50µM*
O=C(NCC(c1ccc2c(c1)OCO2)N1CCOCC1)c1ccc(F)cc1 (stereo not given)	·	·	-6%	19%[59 µM]	18%[57 µM]	2%
CC[n+]1c(/C=C/C=C/N(C(C)=O)c2ccccc2)sc2cc(OC)ccc21	-1%	45µM*	56µM*	?	?	45µM*
Cn1c(NC(=O)c2ccccc2F)cc(=O)n(C)c1=O	·	7%	-9%	56µM*	36%	-30%
O=C(NC1CCCc2ccccc21)c1cc(S(=O)(=O)N2CCOCC2)ccc1F (stereo not given)	9%	-6%	-24%	22%	50%	·
NC(=O)[C@@H]1CCNc2c(I)cc([N+](=O)[O-])cc2C(=O)N[C@@H](CCC(=O)O)C(=O)N[C@@H](CO)C(=O)N1	-11%	-28%	-14%	10µM*	31%	-38%
CN1CCN(C(=O)CCN2C(=O)/C(=C/c3ccc(F)cc3)SC2=S)CC1	·	-10%	-27%	71µM*	-7%	?
CCN(CC)CCCOc1ccc(C)cc1Br	·	-12%	14µM*	20µM*	?	79µM*
CCOC(=O)C1=C(C)N(CCCC(=O)O)C(=O)NC1c1cccs1 (stereo not given)	·	·	-3%	·	26%	·
Clc1ccc(CSc2ncnc3c2ncn3C2CCCCO2)cc1 (stereo not given)	·	·	21%	·	65%	·
COCCNC(=O)CN(C(=O)CCC(=O)Nc1cc(C)on1)c1cccc(C)c1C	-1%	13%	79µM*	?	-11%	-5%
COc1cc(CSc2ncn[nH]2)c(OC)cc1CSc1ncn[nH]1	6%	3%	-7%	33%[59 µM]	25%	1%

Compound activity deposited in PubChem by National Center for Advancing Translational Sciences (NCATS).
